Sampled rows, rich in hits. Any-hit rate of the full collection: about 12%.
PLK1 PBD inh: inhibitors of human PLK1 polo-box domain binding | P53350 | Plk1 PBD binding of FITC phosphopeptide, fluorescence polarization | Potency, µM, inactives show max response, negative = inhibition, most hits filed as inhibitors | actives 2.8% (n = 360,000) | AID 720504; further: potency means the concentration at half of the fitted maximal effect; series mostly up to about 57 µM; on the % scale 0 is the no-effect control and ±100 the full control effect; nearly all actives have a fitted effect of over 65% in size
G9a inh: blocks human histone lysine methyltransferase G9a; Q96KQ7; G9a H3K9 monomethylation, AlphaScreen, 2 h; Potency, µM (doses to about 102 µM), inactives show top-dose activity, negative = inhibition, hits mostly inhibitors; actives 8.8% (n = 350,000); AID 504332; further: potency means the concentration at half of the fitted maximal effect; on the % scale 0 is the no-effect control and ±100 the full control effect; nearly all actives have a fitted effect of over 75% in size
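Methyltransferase reactions run at room temperature for 2 h (20 nM enzyme, 500 nM biotin-H3K9 peptide, 20 uM SAM) after a 15 min compound preincubation; product detected by AlphaScreen beads and anti-H3K9me1 antibody.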
BAZ2B block: inhibitors of human BAZ2B bromodomain | Q9UIF8 | AlphaScreen BAZ2B-H3K14Ac peptide displacement | Potency, µM (highest dose often 114 µM), inactives show at the top dose activity change, negative = inhibition, most hits filed as inhibitors | actives 4.4% (n = 360,000); further: potency means the concentration at half of the fitted maximal effect; on the % scale 0 is the no-effect control and ±100 the full control effect; nearly all actives have a fitted effect of over 60% in size
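AlphaScreen displacement of biotin-H3(5-23)K14Ac peptide (50 nM final) from BAZ2B (50 nM final) in PBS pH 7.4, 0.01% Tween-20; complex preformed 30 min RT, then compounds (top 110 uM) 30 min RT, beads 20 min dark.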
PI5P4K alpha inh: inhibitors of human PI5P4K alpha; max response, %; AID 652105; PI5P4Kalpha enzyme, ADP-Glo luminescence, 60 min; active compounds read low; P48426; actives 1.2% (n = 330,000); active means max response of -50% or lower; inconclusive means between -30% and -50%; inactive means -30% or higher; further: value at the top dose of about 77 µM; on the % scale 0 is the no-effect control and ±100 the full control effect
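qHTS, 1536-well: enzyme/substrate mix, compound by pin tool, 5 microM ATP final; RT 60 min; ADP-Glo reagents 1 (45 min) then 2 (30 min); luminescence.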
JMJD2A Tudor: JMJD2A Tudor domain (human) inhibition | AID 504339 | AlphaScreen JMJD2A-Tudor / H3K4me3 peptide binding | O75164 | actives 4.4% (n = 390,000) | Potency, µM (series often up to 114 µM), for the others: at the top dose activity change, negative = inhibition, hits mostly inhibitors; further: potency means the concentration at half of the fitted maximal effect; on the % scale 0 is the no-effect control and ±100 the full control effect; nearly all actives have a fitted effect of over 50% in size
HP1b chromo inh: HP1-beta chromodomain-methylated histone interaction inhibition. AlphaScreen HP1-beta / biotin-H3K9me3 peptide binding. AID 540317. Potency, µM (doses to about 114 µM), inactives show at the top dose activity change, negative = inhibition, actives largely listed as inhibitors. actives 0.56% (n = 390,000). P83916; further: potency means the concentration at half of the fitted maximal effect; nearly all actives have a fitted effect of over 70% in size
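AlphaScreen: HP1-beta (50 nM) preformed 30 min with biotin-H3(1-18)K9me3 peptide (50 nM) in PBS pH 7.4, 0.01% Tween-20. Compound added for 30 min at RT, then streptavidin donor/nickel chelate acceptor beads (10 ug/mL) for 30 min.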
* = called active by the depositor; ? = inconclusive; . = no result given; [ ] = another dose, or the depositor's remark. Unless noted, the call rests on the fitted dose curve; in most records, active means well fitted curve in the direction sought with a large enough effect; inconclusive means small, poorly fitted or top-dose-only effect, or another doubt; inactive means no such curve, though single readings can be large; an effect the other way counts as inactive or inconclusive.

SMILES | PLK1 PBD inh | G9a inh | BAZ2B block | PI5P4K alpha inh | JMJD2A Tudor | HP1b chromo inh
O=C(NCc1ccccn1)C1CC(c2ccc(F)cc2)=NO1 (configuration not stated) | -6% | 20%[59 µM] | 12% | . | -5% | 20%
CC1=NN(c2ccc(C)c(C)c2)C(=O)/C1=C\C=C\c1ccc([N+](=O)[O-])o1 | ? | ? | ? | -52* | ? | ?
Cc1ccc2c(CN3CCN(Cc4ccccc4)CC3)cc(=O)oc2c1 | -4% | 6% | -7% | 3 | -29% | 13%
COc1ccccc1N1CCN(C(=O)c2cc3c(C)nc4ccccc4c3o2)CC1 | -12% | 50µM* | ? | 0 | -33% | 24%
COc1cccc(C(=O)CN2CCN(S(=O)(=O)c3ccc(Cl)cc3)CC2)c1 | . | 10µM* | -17% | . | -16% | 40%
O=C(N/N=C/c1cccc([N+](=O)[O-])c1O)C(O)(c1ccccc1)c1ccccc1 | -7% | . | -28% | -12 | ? | 36%
O=C(/C=C/c1ccco1)Nc1ccccc1C(=O)O | ? | 14µM* | -33% | -28 | ? | -6%
COc1ccc(NC(=O)CSCC(=O)Nc2nnc(C)s2)cc1 | 3% | 18%[2.33 µM] | 8% | 0 | -19% | 11%
COc1ccccc1CN1C[C@@H]2C[C@@H](c3ccccc3C)N3CCC[C@@]23C1=O | -12% | 5% | -11% | -6 | -28% | 6%
CCc1ccc(Nc2cc(C)nc3nc(Cc4ccc(Cl)cc4)nn23)cc1 | . | 0%[59 µM] | -18% | . | -13% | 37%
O=C(c1cc2ccccc2cc1O)N1CCN(c2ccccn2)CC1 | -13% | ? | -5% | -1 | -25% | -23%
Cc1[nH]n2c(=O)cc(-c3ccc([N+](=O)[O-])cc3)nc2c1-c1ccccc1 | ? | . | . | -18 | 50µM* | -57%
Cc1ccc([C@H]2C[C@@H](O)[C@H](n3cc(-c4ccc(F)cc4)nn3)CN2C(=O)c2cccs2)cc1 | -5% | . | . | 0 | . | .
COc1cc(C)c(CN2CCN(c3ncccn3)CC2)cc1C | 5% | . | . | 2 | 50µM* | ?
COc1ccc(CNC(=O)CCCN2C(=O)CSc3c2c(C)nn3-c2ccccc2)c(OC)c1 | . | -2%[59 µM] | -19% | . | -28% | -4%
S=C(NCCc1ccccc1)Nc1ccc(Nc2ccccc2)cc1 | ? | . | 8.9µM* | -16 | 18µM* | 11µM*
COc1ccc(CNCCC(c2ccccc2)c2ccc3c(c2)OCO3)cc1 (configuration not stated) | 3% | 20µM* | ? | . | -31% | 16%
Brc1c(CSc2nncn2-c2ccccc2)nc2sccn12 | -1% | 43%[59 µM] | 39% | . | -15% | 13%
CCCCC(CC)C/C=C1\CC(C(=O)OCC)Oc2ccccc21 (configuration not stated) (tested in a mixture with another compound) | . | 67% | . | . | . | .
Cc1ccc(S(=O)(=O)NCc2ccccc2)cc1C(=O)NC(C)c1ccc(S(N)(=O)=O)cc1 (configuration not stated) | -5% | 1% | 8% | -12 | -16% | 13%
O=C(CSc1ccc(-c2cccnc2)nn1)c1ccc([N+](=O)[O-])cc1 | -23% | 22µM* | -16% | ? | -30% | -3%
COc1cc(/C=N/N2CCN(c3ccccc3)CC2)cc(OC)c1OC(C)=O | -5% | 18%[0.501 µM] | 45µM* | -9 | 56µM* | ?
CCC(=O)OCOc1ccc(/C=C2/CCC(CN(C)C)C2=O)cc1 (configuration not stated) | 4.7µM* | . | . | -14 | 89µM* | ?
CC(=O)N1c2ccc(S(=O)(=O)N3CCCCC3)cc2CC1C(=O)NCc1ccc(N(C)C)cc1 (configuration not stated) | 21µM* | 40µM* | -34% | 2 | 28µM* | -14%
N#Cc1nc(-c2ccc(Cl)cc2)oc1NCc1ccco1 | 27µM* | -8%[12.7 µM] | -31% | -6 | -8%[11.4 µM] | -31%
Cn1c2cc([N+](=O)[O-])sc2c2cnn(Cc3ccccc3F)c(=O)c21 | . | -29%[12.7 µM] | -1% | . | . | .
O=C(O)c1cc(N2CCCC2)ccn1 | -1% | . | . | 1 | 3.2µM* | -5%
O=[N+]([O-])c1cccc(-c2nc(-c3ccncc3)no2)c1 | 4% | 48%[12.7 µM] | -32% | -3 | -4% | 10%

High-throughput results deposited in PubChem BioAssay by National Center for Advancing Translational Sciences (NCATS).
